Measured values: the OligoGym collection

What follows are sequences tested against PDGFRB (assay: pooled miR-30 sensor sort-seq; sequence = guide strand). Settings: shRNA.

First: TCAGCTCTGACACATACCGGGT
Second: AAAGTCACAGATCTTGACCAGC
The sensor-assay potency score (higher = more potent) of the first is lower: -1.42 for the first, -0.788 for the second.

First: TTTGATGGCATTGTAGAACTGC
Second: TAACAGGAGAGACAGCAACAGC
The sensor-assay potency score (higher = more potent) of the first is higher: 0.772 for the first, -1.23 for the second.

Going from TTGATCAAAGTTGCTCGGCAGG to TTGCTGTAGAGCTCCGCGCTGG, the sensor-assay potency score (higher = more potent) falls from -0.679 to -0.717.

First: TAGCACTGGAGACTCGTTGATC
Second: TTGACGGCCACTTTCATCGTGG
The sensor-assay potency score (higher = more potent) of the first is lower: -0.385 for the first, -0.193 for the second.

First: TCTTTTTGTAACCTTCGCCCAA
Second: TTGGTCAGTGTGAGCACGCTGG
The sensor-assay potency score (higher = more potent) of the first is lower: -0.683 for the first, -0.355 for the second.

Sequence TAGTCCACCGACTCGTCCTTGC has a sensor-assay potency score (higher = more potent) of -0.654.

These sequences were tested against PDIA5 in the same assay as above. Settings: shRNA.

First: TAGTCTTTCATGGTCTCCCTCC
Second: TTTGACACAGTCAACAGCGGCA
The sensor-assay potency score (higher = more potent) of the first is lower: -0.586 for the first, -0.283 for the second.

Compared with TTCAACGTAGGAAACTCTGAGA, TTGCACATGCTGCACCAGGGGG is lower in sensor-assay potency score (higher = more potent): -0.249 for the first, -1.31 for the second.

First: TAATTCAACCTTTTTGTCCTTC
Second: TCATACTGGAACAAGAACCGTC
The sensor-assay potency score (higher = more potent) of the first is lower: 0.526 for the first, 0.647 for the second.

Going from TCAACCTTTTTGTCCTTCGGGC to TACTTTTCTGCGAACTTCCCAT, the sensor-assay potency score (higher = more potent) rises from -0.306 to -0.283.
